Source: PubChem BioAssay (Tox21)
The source made the active and inactive calls. Calls follow the shape of the dose curve; as a rule, active = well fitted curve in the direction sought with a large enough effect in the repeat runs; inconclusive = weak or mixed curves; inactive = flat fitted curve, though single readings scatter.

Assays:
[1] = qHTS assay to test for compound auto fluorescence at 535 nm (green) in HEK293 cells (AID 720680)
[2] = qHTS assay to test for compound auto fluorescence at 460 nm (blue) in HEK293 cell free culture (AID 720681)
Method in brief: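 Compounds were added to cell-free DMEM with 10% FBS and fluorescence read directly. The blue channel used 405 nm excitation and 460 nm emission, with triamterene as the reference fluorophore.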

[3] = qHTS assay to test for compound auto fluorescence at 535 nm (green) in HEK293 cell free culture (AID 720682)
Method in brief: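 Compounds were pin-transferred into cell-free DMEM with 10% FBS, and green fluorescence was read at excitation 485 nm and emission 535 nm. Intensities were expressed as fluorescein-equivalent values.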

[4] = qHTS assay to test for compound auto fluorescence at 590 nm (red) in HEK293 cell free culture (AID 720683)
Method in brief: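 Cell-free wells of DMEM with 10% FBS received compound, and intrinsic fluorescence was read at excitation/emission 540/590 nm. Values expressed as equivalence to Rose Bengal sodium.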

[5] = qHTS assay to test for compound auto fluorescence at 590 nm (red) in HepG2 cell free culture (AID 720684)
Method in brief: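 Compounds are added to culture medium (MEM, 10% FBS) lacking cells, then fluorescence is read at excitation 540 nm, emission 590 nm, with Rose Bengal sodium as the equivalency standard.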

[6] = qHTS assay to test for compound auto fluorescence at 460 nm (blue) in HepG2 cell free culture (AID 720685)
Method in brief: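 Compound (23 nL) or DMSO pinned into cell-free MEM with 10% FBS; blue fluorescence read at 405/460 nm excitation/emission, expressed as auto-fluorescence equivalency to triamterene.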

[7] = qHTS assay to test for compound auto fluorescence at 535 nm (green) in HepG2 cell free culture (AID 720686)
[8] = qHTS assay to test for compound auto fluorescence at 460 nm (blue) in HepG2 cells (AID 720687)
Method in brief: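 HepG2 cells in MEM with 10% FBS, attached overnight at 37 C, were exposed to compound or DMSO for 1 hr at 37 C, 5% CO2. Blue fluorescence was read at 405/460 nm, with triamterene as reference fluorophore.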

Measured: outcome

Clc1cc(Cl)c(Cl)c(Cl)c1
inactive: [1] | [2] | [3] | [4] | [5] | [6] | [7] | [8]

COC(=O)c1cncn1C(C)c1ccccc1 (stereo not given)
inactive: [1] | [2] | [3] | [4] | [5] | [6] | [7] | [8]

O=C(NCc1cccnc1)Nc1ccc([N+](=O)[O-])cc1
inactive: [1] | [2] | [3] | [4] | [5] | [6] | [7] | [8]

O=NN1CCCCCC1
inactive: [1] | [2] | [3] | [4] | [5] | [6] | [7] | [8]

CCOC(=O)C(Cl)C(C)=O (stereo not given)
inactive: [1] | [2] | [3] | [4] | [5] | [6] | [7] | [8]

CC[C@H]1C[C@H]2[C@@H]3CCC4=CC(=O)CC[C@@H]4[C@H]3CC[C@]2(C)[C@H]1O
inactive: [1] | [2] | [3] | [4] | [5] | [6] | [7] | [8]

O=C(O)C1(c2ccc3c(c2)OC[C@H](Cc2ccc(-c4ccccc4)cc2)[C@H]3O)CCCC1
inactive: [1] | [2] | [3] | [4] | [5] | [6] | [7] | [8]

COP(=O)(OC)O/C(=C/Cl)c1cc(Cl)c(Cl)cc1Cl
inactive: [1] | [2] | [3] | [4] | [5] | [6] | [7] | [8]

O=C1C(=O)c2cccc3cccc1c23
inactive: [1] | [2] | [3] | [4] | [5] | [6] | [7] | [8]

O=C(OC1CCCCC1)c1ccccc1C(=O)OC1CCCCC1
inactive: [1] | [2] | [3] | [4] | [5] | [6] | [7] | [8]

NC(=O)C(Cl)(Cl)Cl
inactive: [1] | [2] | [3] | [4] | [5] | [6] | [7] | [8]

CCOP(=O)(OCC)Oc1ccc([N+](=O)[O-])cc1
inactive: [1] | [2] | [3] | [4] | [5] | [6] | [7] | [8]

Cc1ccc(N)cc1C
inactive: [1] | [2] | [3] | [4] | [5] | [6] | [7] | [8]

Cc1ccc2ccccc2c1
inactive: [1] | [2] | [3] | [4] | [5] | [6] | [7] | [8]

C=CC(=O)OCC(C)O (stereo not given)
inactive: [1] | [2] | [3] | [4] | [5] | [6] | [7] | [8]

ClCCCCBr
inactive: [1] | [2] | [3] | [4] | [5] | [6] | [7] | [8]

ClC=C(Cl)Cl
inactive: [1] | [2] | [3] | [4] | [5] | [6] | [7] | [8]

CC1C(=O)C[C@]2(C(C)C)C[C@H]12 (stereo not given in full)
inactive: [1] | [2] | [3] | [4] | [5] | [6] | [7] | [8]

Clc1cc(C(Cl)(Cl)Cl)cnc1Cl
inactive: [1] | [2] | [3] | [4] | [5] | [6] | [7] | [8]

O=[N+]([O-])c1ccc(F)c([N+](=O)[O-])c1
inactive: [1] | [2] | [3] | [4] | [5] | [6] | [7] | [8]

CC(C)(C)C(O)C(Oc1ccc(Cl)cc1)n1cncn1 (stereo not given)
inactive: [1] | [2] | [3] | [4] | [5] | [6] | [7] | [8]

Clc1cccc(SC2CCNCC2)n1
inactive: [1] | [2] | [3] | [4] | [5] | [6] | [7] | [8]

O=C(O)C(F)(F)C(F)(F)C(F)(F)C(F)(F)C(F)(F)C(F)(F)C(F)(F)C(F)(F)C(F)(F)C(F)(F)F
inactive: [1] | [2] | [3] | [4] | [5] | [6] | [7] | [8]

NCCCNCCCN
inactive: [1] | [2] | [3] | [4] | [5] | [6] | [7] | [8]

C[N+](C)(C)CCCl
inactive: [1] | [2] | [3] | [4] | [5] | [6] | [7] | [8]

N#CCc1ccccc1
inactive: [1] | [2] | [3] | [4] | [5] | [6] | [7] | [8]

CN1C[C@H](CNC(=O)OCc2ccccc2)C[C@@H]2c3cccc4c3c(cn4C)C[C@H]21
inactive: [1] | [2] | [3] | [4] | [5] | [6] | [7] | [8]

CC(C)=CCOc1c2occc2cc2ccc(=O)oc12
inactive: [1] | [2] | [3] | [4] | [5] | [6] | [7] | [8]

c1cc2ccc3cccc4ccc(c1)c2c34
inactive: [1] | [2] | [3] | [4] | [5] | [6] | [7] | [8]

C=CC(=O)OC
inactive: [1] | [2] | [3] | [4] | [5] | [6] | [7] | [8]
